Screening results: PubChem BioAssay, National Center for Advancing Translational Sciences (NCATS)
LmPK inh: inhibitors of Leishmania mexicana pyruvate kinase. Potency, µM (doses to about 57.5 µM), for the others: at the highest dose activity change, negative = inhibition, hits mostly inhibitors. purified LmPK, Kinase-Glo ATP luminescence, 1 h. 290,000 compounds, 0.37% hits. Q27686. AID 1721
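Kinase-Glo luminescence read after 1 h RT reaction of 0.1 nM LmPK with 0.5 mM PEP and 0.1 mM ADP. Activity scaled between uninhibited and enzyme-free controls.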
Tb PYK inh: T. brucei pyruvate kinase inhibition | Q57TT1 | TbPYK enzyme, Kinase-Glo Plus ATP luminescence, 45 min | Potency, µM (series often up to 76.8 µM), for inactives: at the top dose activity, negative = inhibition, most hits filed as inhibitors | 410,000 compounds, 0.12% hits | AID 624173; note: nearly all actives have a fitted effect of over 50% in size
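TbPYK + substrate in 50 mM TEA pH 7.2, 100 mM KCl, 10 mM MgCl2, 0.05% BSA, 0.01% Tween-20; cpd pinned; ADP 130 uM final; 45 min RT; Kinase-Glo Plus 10 min; luminescence endpoint.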
RE007 growth inh: less growth of the S. pombe RE007 Vpr strain. S. pombe RE007 Vpr strain, BacTiter-Glo ATP luminescence, 24 h. Potency, µM (top dose mostly 92.2 µM), for the others: at the top dose activity change, negative = less growth, actives largely listed as inhibitors. 360,000 compounds, 0.21% hits; active = well fitted falling curve with a large enough effect; inconclusive = small, poorly fitted or top-dose-only effect; inactive = no such curve, though single readings can be large or run the other way; note: nearly all actives have a fitted effect of over 50% in size
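Fission yeast RE007 carrying one integrated HIV-1 vpr copy, seeded at OD 0.01 in PMG+AL medium with 23 nL pinned compound. Grown 24 h at 30 degrees; viability read by BacTiter-Glo luminescence after 5 min.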
Giardia FBPA inh-1: blocks Giardia fructose-bisphosphate aldolase activity; purified Giardia FBPA; Potency, µM (doses to about 59.6 µM), inactives show at the top dose activity, negative = inhibition, actives largely listed as inhibitors; 290,000 compounds, 0.71% hits; note: nearly all actives have a fitted effect of over 55% in size
Target sequence (A8B2U2 whole entry, looked up): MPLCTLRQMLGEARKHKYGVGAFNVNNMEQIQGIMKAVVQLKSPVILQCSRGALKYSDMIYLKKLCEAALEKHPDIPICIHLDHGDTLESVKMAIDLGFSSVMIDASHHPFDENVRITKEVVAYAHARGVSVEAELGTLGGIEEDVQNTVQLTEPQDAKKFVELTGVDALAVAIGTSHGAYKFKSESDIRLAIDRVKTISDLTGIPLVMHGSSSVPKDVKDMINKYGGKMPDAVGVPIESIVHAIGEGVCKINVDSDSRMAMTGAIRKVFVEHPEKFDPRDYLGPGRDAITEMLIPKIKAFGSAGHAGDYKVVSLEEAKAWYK
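Giardia FBPA (40 nM reagent) was preincubated 10 min at RT with compound (up to 57.5 uM final), then substrate plus GAPDH/TPI/NAD/arsenate coupling system with diaphorase/resazurin was added; resorufin fluorescence (525/598 nm) was read after 20 min.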
Giardia growth: Giardia lamblia growth inhibition; shares compounds with Giardia FBPA inh-1; Giardia lamblia trophozoite growth inhibition; Potency, µM (highest dose often 57.5 µM), without a hit: at the highest dose activity change, negative = inhibition, actives largely listed as inhibitors; 1,500 compounds, 5% hits; AID 2785;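 note: trophozoites exposed to compound for 48 h at 37 °C; nearly all actives have a fitted effect of over 70% in size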
Mammal cell tox: counter-screen for Giardia aldolase inhibitors: mammalian cell toxicity; Potency, µM (titrated, usually from 57.5 µM), inactives show top-dose viability change, negative = toxicity, hits mostly inhibitors; mammalian cell viability counter-screen, qHTS; AID 2786; 1,500 compounds, 4% hits; shares compounds with Giardia FBPA inh-1;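 note: Chinese hamster ovary cells used as mammalian cytotoxicity surrogate; viability measured as cellular ATP by luminescence; compound exposure lasted 48 h before reading; nearly all actives have a fitted effect of over 60% in size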
Giardia FBPA inh-2: confirmation of Giardia fructose-bisphosphate aldolase inhibitors; shares compounds with Giardia FBPA inh-1; purified Giardia aldolase enzyme activity, qHTS; Potency, µM (highest dose often 57.5 µM), without a hit: top-dose activity change, negative = inhibition, most hits filed as inhibitors; 1,500 compounds, 5% hits; note: nearly all actives have a fitted effect of over 45% in size
Rabbit FBPA inh: blocks rabbit muscle aldolase in Giardia aldolase selectivity test; shares compounds with Giardia FBPA inh-1; Rabbit muscle FBPA enzyme inhibition, selectivity counter-screen; Potency, µM (top dose mostly 57.5 µM), for the others: at the highest dose activity, negative = inhibition, hits mostly inhibitors; 1,500 compounds, 4% hits; note: nearly all actives have a fitted effect of over 60% in size
Target sequence (P00883 whole entry, looked up): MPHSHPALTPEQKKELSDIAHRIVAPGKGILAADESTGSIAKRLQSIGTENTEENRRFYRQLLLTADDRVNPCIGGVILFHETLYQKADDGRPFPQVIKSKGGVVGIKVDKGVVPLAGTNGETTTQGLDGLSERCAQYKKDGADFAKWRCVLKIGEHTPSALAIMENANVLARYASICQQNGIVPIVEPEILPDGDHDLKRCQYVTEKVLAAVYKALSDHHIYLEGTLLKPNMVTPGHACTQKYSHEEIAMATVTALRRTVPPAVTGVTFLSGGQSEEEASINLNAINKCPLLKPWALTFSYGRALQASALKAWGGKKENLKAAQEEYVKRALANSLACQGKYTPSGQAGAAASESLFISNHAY
GAPDH coupling: GAPDH inhibition flagged for Giardia aldolase hits | 1,500 compounds, 6% hits | GAPDH coupling enzyme counterscreen, biochemical, qHTS | shares compounds with Giardia FBPA inh-1 | Potency, µM (doses to about 57.5 µM), for inactives: at the top dose activity change, negative = inhibition, hits mostly inhibitors; note: nearly all actives have a fitted effect of over 55% in size
Numbers without * were called inactive; ? = inconclusive; nt = no result given; [ ] = dose if it differs, or a comment. A selection: hits, their analogues and other compounds. The true share with any hit is near 0.95%. Unless noted, calls come from the whole dose curve; as a rule, active = well fitted curve in the direction sought with a large enough effect; inconclusive = small, poorly fitted or top-dose-only effect, or another doubt; inactive = no such curve, though single readings can be large; an effect the other way counts as inactive or inconclusive. % is set by controls: 0 for no effect and ±100 for the full control effect; potency is the fitted concentration of half-maximal effect.

SMILES	LmPK inh	Tb PYK inh	RE007 growth inh	Giardia FBPA inh-1	Giardia growth	Mammal cell tox	Giardia FBPA inh-2	Rabbit FBPA inh	GAPDH coupling
Cc1nnc(N/N=C/c2ccc(-c3ccccc3F)o2)n1N	-4%	-6%	-18%	16µM*	?	0%	16µM*	?	?
Cc1nnc(N/N=C/c2c(Cl)cccc2Cl)n1N	-4%	-4%	-16%	22µM*	13%	8%	-15%	-3%	-1%
O=C(Cc1ccccc1)NNC(=S)NC(=O)c1cccnc1	4%	?	-5%	7.1µM*	-22%	-3%	15%	9%	12%
O=C(CSc1cccc[n+]1[O-])CSc1cccc[n+]1[O-]	2%	-9%	7.9µM*	16µM*	-1%[10.4 µM]	10µM*	-1%	15%	3%
CN(CC(=O)O)S(=O)(=O)/C=C/c1ccccc1	-3%	5%	2%	0%	nt	nt	nt	nt	nt
CCN(CC)c1ccc2c(C)c(Cl)c(=O)oc2c1	-12%	-3%	-2%	18µM*	-3%	-1%	-1%	9%	-2%
NN1C(=O)/C(=C2/Sc3ccccc3N2CCCS(=O)(=O)O)SC1=S	-9%	-5%	5%	18µM*	14%[10.4 µM]	15%	11%	8%	-9%
Cc1nnc(SCC2=C(C(=O)O)N3C(=O)C(NC(=O)COc4ccccc4)C3SC2)s1 (stereo not given)	nt	-16%	-7%	nt	nt	nt	nt	nt	nt
COCc1[nH]c(=S)c(C#N)cc1C(=O)OC	21%	?	16%	16µM*	20%	8%	4%	1%	-8%
O=C1NC(=O)N(c2ccccc2)C(=O)/C1=C\c1ccc([N+](=O)[O-])o1	-17%	nt	nt	20µM*	-22%	7%	-26%	-25%	-19%
Nc1cc2nc3ccccc3oc-2cc1=O	-2%	-9%	63µM*	18µM*	-5%[10.4 µM]	-14%	?	-23%	?
CCCCNC(=O)CCCCn1c(=S)[nH]c2c([nH]c3ccc(OC)cc32)c1=O	-2%	-12%	3%	4%	nt	nt	nt	nt	nt
O=C(CN1CCN(S(=O)(=O)c2ccc(F)cc2)CC1)c1ccc(O)c(O)c1	8%	-29%	-5%	20µM*	-6%	-13%	-29%	-17%	2%
CC(C)NC(=O)c1cc(-c2ccco2)nn1-c1ccc(Cl)cc1	-9%	?	-8%	nt	nt	nt	nt	nt	nt
O=C(O)c1cccc(-n2sc3ccccc3c2=O)c1	nt	?	1%	nt	nt	nt	nt	nt	nt
CC(=O)Oc1ccc(N2C(=O)C3C(C2=O)C2(C)C=CC3(C)O2)cc1 (stereo not given)	7%	nt	nt	-5%	nt	nt	nt	nt	nt
C=CCn1c(SCC(=O)Nc2cc(C)on2)nnc1C1COc2ccccc2O1 (stereo not given)	-1%	-9%	20%	7%	nt	nt	nt	nt	nt
O=C(CNCc1ccccc1)Nc1cccc(Cl)c1Cl	4%	5%	-4%	16µM*	17%	0%	2%	-3%	9%
CN(Cc1ccon1)Cc1cn(C)nc1-c1ccc(Oc2ccccc2)cc1	4%	-11%	-10%	-11%	nt	nt	nt	nt	nt
CNCC(O)c1ccc(O)cc1 (stereo not given)	4%	6%	-1%	-8%	nt	nt	nt	nt	nt
O=C(/C=C/c1c(F)cccc1Cl)Nc1ccc(S(=O)(=O)Nc2ncccn2)cc1	-1%	-5%	12%	-14%	nt	nt	nt	nt	nt
CCOc1ccc(Nc2nn(-c3ccc(OC(F)(F)F)cc3)nc2C(C)=O)cc1	nt	-13%	nt	nt	nt	nt	nt	nt	nt
CCc1ccc(-n2c(=O)c3cccnc3n2CC(=O)N(CC)c2cccc(C)c2)cc1	nt	1%	nt	nt	nt	nt	nt	nt	nt
O=C(NC(=S)NNC(=O)c1ccccc1O)c1ccccc1	2%	-5%	-1%	?	?	-21%	0%	2%	-17%
CCc1nnc(N/N=C/c2c(F)cccc2Cl)n1N	-4%	10%	-13%	20µM*	-26%	1%	-27%	-15%	-13%
SMILES	LmPK inh	Tb PYK inh	RE007 growth inh	Giardia FBPA inh-1	Giardia growth	Mammal cell tox	Giardia FBPA inh-2	Rabbit FBPA inh	GAPDH coupling
CCOC(=O)N1CCC(NC(=O)c2cnn(-c3ccc(C)cc3)c2-n2cccc2)CC1	nt	-5%	nt	nt	nt	nt	nt	nt	nt
O=C(CCN1CCCCC1)Nn1c(=S)[nH]c2ccccc2c1=O	-1%	8%	-5%	22µM*	?	11%	1%	12%	5%
COC(=O)N/N=C\c1c(C)[nH]n(-c2ccccc2)c1=O	-1%	2%	3%	?	nt	nt	nt	nt	nt
Cc1c(Br)c(=O)oc2c(Br)c(O)ccc12	-4%	-2%	1%	-10%	nt	nt	nt	nt	nt
Cc1ccc2oc(C(=O)Nc3sc4c(c3C(=O)NCc3ccccc3)CCCC4)cc(=O)c2c1	nt	2%	nt	nt	nt	nt	nt	nt	nt
Cc1[nH]c2ccccc2c1/C=N/Nc1nc2ccccc2[nH]1	-2%	-5%	-6%	18µM*	-4%[10.4 µM]	-20%	-10%	-6%	-2%
NC1=C(O)C(=O)C(c2ccccc2)O1 (stereo not given)	-8%	-12%	-3%	16µM*	6%[10.4 µM]	5%	-24%	-13%	-22%
C/C=C(\C)C(=O)OC1[C@@H]2C=C3C4CC(=O)OC(c5ccoc5)[C@]4(C)CCC3[C@@](C)(C2=O)C(C(O)C(=O)OC)C1(C)C (stereo not given in full)	nt	nt	nt	0%	nt	nt	nt	nt	nt
